Compounds with a hit are over-represented: about 32% of the library has one in this group of screens.
CYP2C9 act = activators of human CYP2C9 | recombinant CYP2C9, luciferin-H conversion, luminescence; hits give high values; factor 1 = untreated enzyme, 0 = blocked | activation factor at 5 µM | 1.4% of 96,000 active;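 active means activation factor of 2 or more for CYP2C9 at a 5 µM dose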;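 further: 0 = sulfaphenazole-blocked wells and 1 = vehicle-only wells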
Target sequence (P11712 whole entry, looked up): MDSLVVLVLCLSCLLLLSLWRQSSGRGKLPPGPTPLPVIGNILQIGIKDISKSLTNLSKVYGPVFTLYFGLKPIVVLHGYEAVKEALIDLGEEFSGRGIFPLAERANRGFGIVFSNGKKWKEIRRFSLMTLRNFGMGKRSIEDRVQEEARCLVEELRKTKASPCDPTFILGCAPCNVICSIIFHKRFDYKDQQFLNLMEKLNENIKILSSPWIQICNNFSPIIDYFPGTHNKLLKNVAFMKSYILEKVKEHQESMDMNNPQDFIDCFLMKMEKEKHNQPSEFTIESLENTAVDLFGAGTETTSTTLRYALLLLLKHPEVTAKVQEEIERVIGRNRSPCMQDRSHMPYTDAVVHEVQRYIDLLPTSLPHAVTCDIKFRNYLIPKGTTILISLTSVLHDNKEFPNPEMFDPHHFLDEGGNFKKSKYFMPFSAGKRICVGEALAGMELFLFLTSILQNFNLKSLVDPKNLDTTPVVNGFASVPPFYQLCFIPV
CYP2C9 inhib = inhibitors of human CYP2C9. inhibition, % at 5 µM. CYP2C9 Supersomes, luciferin-H conversion, luminescence. P11712. AID 777. 20% of 96,000 active;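 active means blocking of liver enzyme CYP2C9 beyond about 50% at 5 µM, limit read from the data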
PostGolgi ctrl = yeast control strain growth, post-Golgi counter-screen | efflux-deficient yeast background strain, growth absorbance A615, 16 h | inhibition, % at 10 µM | 5% of 98,000 active
CYP2C19 activ = activators of human cytochrome P450 2C19; recombinant CYP2C19, luciferin-H EGE luminescence; hits give high values; 0 = fully inhibited enzyme, 1 = untreated enzyme; P33261; 96,000 tested, under 10 active; activation factor at 5 µM;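 active means activation factor of at least 2 at 5 µM in the primary screen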;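 further: 0 = wells with 2.5 mM tranylcypromine and 1 = vehicle-only wells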
PostGolgi yeast = growth inhibition of a yeast mutant, post-Golgi transport screen | post-Golgi transport phenotypic cell assay | inhibition, % at 10 µM | 0.9% of 98,000 active | AID 739;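 further: yeast cells grown in 1536-well plates; yeast grown about 18 h at 30C before absorbance read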
CYP2C19 inh = blocks human cytochrome P450 2C19; AID 778; P33261; 21% of 96,000 active; inhibition, % at 5 µM; CYP2C19 Supersomes, luciferin-H EGE luminescence, 30 min;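 active means CYP2C19 inhibition above a set limit at 5 µM in the primary screen, cut at about 50% in these data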;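 further: plate controls were negative control wells for no effect and 2.5 mM tranylcypromine positive control for full effect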
An asterisk follows results filed as active. Unless noted, no stated cut-off is given here; in the data, active means inhibition above about 30%; inactive means the rest.

SMILES	CYP2C9 act	CYP2C9 inhib	PostGolgi ctrl	CYP2C19 activ	PostGolgi yeast	CYP2C19 inh
Cc1cc(=O)c2n(Cc3ccc(Cl)cc3)nc[n+]2[nH]1	0.7	26	-10	0.6	-9	36
COC(=O)c1cccc(NC(=O)CCCOc2ccccc2)c1	0.4	59*	-10	0.2	14	80*
CCOC(=O)C1CCN(C(=O)Nc2ccccc2Cl)CC1	0.9	5	2	0.4	4	65*
c1ccc(Nc2nc(N3CCCCC3)nc(N3CCCCC3)n2)cc1	0.9	12	53*	0.9	-4	10
CN1CCN(C(=S)NC(=O)/C=C/c2cccc3ccccc23)CC1	3*	-201	6	0.6	9	39
CCOCCn1c(SCc2ccc(F)cc2)nc2c1c(=O)[nH]c(=O)n2C	1	-2	-2	1	-4	3
CCC/C(O)=C1\C(=O)CCCC1=NC(C)C(=O)O (stereo not given)	1	-1	1	1	2	-3
C=CCn1c(SCC(=O)Nc2ncc(Cc3ccc(Br)cc3)s2)nnc1-c1ccncc1	1	-1	10	0.7	-5	33
Cc1ccc(C(=O)Nc2cccc(C(=O)O)c2)cc1	0.5	54*	4	0.1	-2	87*
CCOC(=O)c1[nH]c2ccc(F)cc2c1NC(=O)C1=COCCO1	0.8	24	8	0.8	-3	17
CCc1ccc2[nH]c(=O)c(CN(CCCN3CCOCC3)C(=O)Nc3ccc(F)cc3)cc2c1	0.6	44	17	0.4	1	55*
CNC(=S)Nc1ccc(Nc2ccccc2)cc1	0.6	40	3	0.6	-8	43
C=CCN=C(NC#N)SCC(=O)NCc1ccccc1	0.8	17	-2	0.5	3	51*
CCCC(O)(CCN1CCOCC1)c1ccc(Br)cc1 (stereo not given)	0.9	6	6	0.6	3	36
CC(=O)c1c(C(C)=O)c(C)n(NC(=O)c2ccccc2O)c1C	0.1	86*	-3	1.1	0	-12
COc1ccc(C)cc1S(=O)(=O)N1CCN(S(=O)(=O)c2cc(C)ccc2OC)CC1	0.1	87*	9	0.2	9	75*
O=c1cc(CN2CCN(c3ccccc3)CC2)c2c(ccc3ccccc32)o1	1.2	-17	32*	0.7	6	27
CCOC(=O)C1CCCN(CC(=O)NC2=Nc3ccccc3N=C(C)C2c2ccccc2)C1 (stereo not given)	0.1	91*	14	0.1	-3	90*
CCOC(=O)CCC(=O)N1CCOCCN(C(=O)CCC(=O)OCC)CCOCC1	0.9	9	-6	0.9	-12	5
O=C(CSc1n[nH]c(-c2ccncc2)n1)c1ccccc1	0	96*	25	0.1	9	90*
Brc1ccccc1-c1nnc2sc(Cc3ccccc3)nn12	0.4	62*	25	0	9	95*
COC(=O)C1CCN(C(=O)COC(=O)Cc2c[nH]c3ccccc23)CC1	1.3	-31	-1	1	26	-2
COC(=O)c1cccc(CSc2nnc(-c3ccco3)n2-c2ccccc2)c1	0.3	68*	25	0.8	1	16
COc1ccc(N(CC(=O)O)S(=O)(=O)c2ccc(OC)c(OC)c2)cc1	0.7	29	10	0.8	-10	22
O=C(NC1(C(=O)NC2CCCC2)CCCCC1)c1ccc2c(c1)OCO2	1	-1	0	1	1	3
SMILES	CYP2C9 act	CYP2C9 inhib	PostGolgi ctrl	CYP2C19 activ	PostGolgi yeast	CYP2C19 inh
CCn1c(SCC(=O)Nc2cc3oc4ccccc4c3cc2OC)nnc1-c1cccs1	0.4	55*	47*	0.6	0	41
O=C(NCCSc1ccccc1)c1cccnc1	0.8	22	3	0.6	19	40
C=CCN1C(=O)CC(C(=O)NC)SC1=Nc1ccc(C(=O)OCC)cc1 (stereo not given)	0.7	25	7	0.9	0	11
Cc1nc(NC(=O)c2cccnc2)ccc1Br	0.9	15	14	0.5	4	47
O=C(NC1CCCCC1)c1ccc(Cn2cc(Br)cn2)o1	0.7	34	14	0.4	-6	62*
CCC(C(=O)N1CCc2cc(OC)c(OC)cc2C1)c1ccccc1 (stereo not given)	0.3	73*	12	0.3	3	73*

Bioassay records (PubChem)
